# Data reported in PubChem BioAssay.
# Inconclusive results are not listed. Active and inactive are the calls of the source.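 Rule for the calls, unless noted: active = GFP signal, as percent of the solvent control, above the screen mean plus 3 SD, about 149; inconclusive = no reading because the compound's own fluorescence upset strain identification; inactive = the rest.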
# Tests used:
# [1] = yeast TOR pathway RPL19A-GFP modulators, primary screen, cell-based, S. cerevisiae, multiplex flow cytometry (AID 1862; in the data active = percent of DMSO control GFP below about 86%;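 note: lower values mimic rapamycin by blocking the RPL19A rise seen in DMSO cells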); conditions: S. cerevisiae RPL19A-GFP strain, flow cytometry fluorescence, 3 h; at 10 µM; stronger effect = lower value
# [2] = modulators of MEP2-GFP levels in yeast, primary screen, S. cerevisiae, multiplex flow cytometry (AID 1867;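 active = GFP response, as percent of the DMSO control, above the screen-wide mean plus 3 SD, about 139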;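 note: median GFP channel fluorescence of barcode-gated MEP2-GFP cells measured by flow cytometry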); conditions: S. cerevisiae MEP2-GFP strain, 3 h, at 10 µM, stronger effect = higher value, 100% means same as DMSO wells
# [3] = modulators of CIT2-GFP expression in yeast, primary screen, S. cerevisiae, GFP fusion, multiplex flow cytometry (AID 1870;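 active = percent response above a set limit, the screen-wide mean plus 3 SD, cut at about 130% in these data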;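 note: barcoded CIT2-GFP strain pooled with four other GFP strains with rapamycin as positive control; median GFP fluorescence per well over plate mean of DMSO wells so 100% = DMSO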); conditions: 3 h, at 10 µM, stronger effect = higher value
# [4] = modulators of LAP4-GFP expression in yeast, primary screen, S. cerevisiae, multiplex flow cytometry (AID 1873); conditions: 3 h, at 10 µM, stronger effect = higher value
# [5] = modulators of AGP1-GFP expression in yeast TOR pathway, primary screen, cell-based, multiplex flow cytometry, S. cerevisiae (AID 1887;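 active = GFP signal above the screen-wide mean plus 3 SD, that is over about 124.5% of the solvent control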;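 note: AGP1-GFP fusion strain of S. cerevisiae within a five-strain barcoded multiplex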); conditions: 3 h, at 10 µM, stronger effect = higher value
# [6] = inhibitors of CD8+ T cell-vesicle binding, pilot screen, LFA-1/ICAM-1 modulator project, MLPCN validation set, flow cytometry (AID 2523;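 active = response below a set limit, under 55% cells CD8-positive and vesicle-bound, and CD8 cells' 90th-percentile brightness under 279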;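 for vesicle binding response: mean PE anti-B7-1 fluorescence of CD8+ cells relative to row control; 100% = QL9-loaded vesicles with DMSO vehicle in the same plate row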); conditions: 2C mouse CD8+ T cells, at 7 µM, stronger effect = lower value; double positive events: measured here: CD8+/vesicle+ event percentage
# [7] = target: Integrin beta-1 (Homo sapiens) + Integrin alpha-4 (Homo sapiens) (UniProt P13612+P05556); test: inhibition of HUTS-21 binding to VLA-4, pilot screen, VLA-4 allosteric modulator project, U937 cells, HUTS-21 mAb, flow cytometry, validation set (AID 2674;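 active = inhibition above 50%, about 3 SD of the validation set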;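 note: antibody binding induced by the VLA-4 ligand LDV present at three times its Kd; 0% = LDV ligand with antibody and no compound and 100% = antibody without LDV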); conditions: HUTS-21 LIBS mAb binding, at 6.7 µM, stronger effect = higher value, binding induced by LDV ligand
# Integrin beta-1 (Homo sapiens) + Integrin alpha-4 (Homo sapiens), sequence (P05556 whole entry, looked up): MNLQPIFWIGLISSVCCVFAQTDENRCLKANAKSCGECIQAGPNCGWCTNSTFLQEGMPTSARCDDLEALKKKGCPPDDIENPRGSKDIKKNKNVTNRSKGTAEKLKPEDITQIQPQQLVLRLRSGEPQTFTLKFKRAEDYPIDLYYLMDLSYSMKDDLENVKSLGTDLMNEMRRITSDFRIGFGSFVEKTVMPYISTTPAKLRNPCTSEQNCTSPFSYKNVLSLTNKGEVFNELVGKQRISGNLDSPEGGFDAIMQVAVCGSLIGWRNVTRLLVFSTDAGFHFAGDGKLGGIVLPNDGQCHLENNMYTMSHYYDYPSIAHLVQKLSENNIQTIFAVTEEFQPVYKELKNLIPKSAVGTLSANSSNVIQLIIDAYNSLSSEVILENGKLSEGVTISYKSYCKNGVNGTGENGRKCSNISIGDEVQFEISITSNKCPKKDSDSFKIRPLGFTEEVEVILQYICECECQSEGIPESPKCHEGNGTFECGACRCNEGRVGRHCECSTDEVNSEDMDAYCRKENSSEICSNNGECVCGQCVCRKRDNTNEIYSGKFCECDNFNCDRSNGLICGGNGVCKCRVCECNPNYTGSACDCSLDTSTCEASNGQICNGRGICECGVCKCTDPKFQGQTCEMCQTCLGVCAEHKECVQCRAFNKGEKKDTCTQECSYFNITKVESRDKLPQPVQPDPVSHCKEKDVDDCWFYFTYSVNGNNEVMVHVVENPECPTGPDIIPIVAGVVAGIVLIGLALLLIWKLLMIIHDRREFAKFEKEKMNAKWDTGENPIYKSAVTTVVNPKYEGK
# Integrin beta-1 (Homo sapiens) + Integrin alpha-4 (Homo sapiens), sequence (P13612 whole entry, looked up): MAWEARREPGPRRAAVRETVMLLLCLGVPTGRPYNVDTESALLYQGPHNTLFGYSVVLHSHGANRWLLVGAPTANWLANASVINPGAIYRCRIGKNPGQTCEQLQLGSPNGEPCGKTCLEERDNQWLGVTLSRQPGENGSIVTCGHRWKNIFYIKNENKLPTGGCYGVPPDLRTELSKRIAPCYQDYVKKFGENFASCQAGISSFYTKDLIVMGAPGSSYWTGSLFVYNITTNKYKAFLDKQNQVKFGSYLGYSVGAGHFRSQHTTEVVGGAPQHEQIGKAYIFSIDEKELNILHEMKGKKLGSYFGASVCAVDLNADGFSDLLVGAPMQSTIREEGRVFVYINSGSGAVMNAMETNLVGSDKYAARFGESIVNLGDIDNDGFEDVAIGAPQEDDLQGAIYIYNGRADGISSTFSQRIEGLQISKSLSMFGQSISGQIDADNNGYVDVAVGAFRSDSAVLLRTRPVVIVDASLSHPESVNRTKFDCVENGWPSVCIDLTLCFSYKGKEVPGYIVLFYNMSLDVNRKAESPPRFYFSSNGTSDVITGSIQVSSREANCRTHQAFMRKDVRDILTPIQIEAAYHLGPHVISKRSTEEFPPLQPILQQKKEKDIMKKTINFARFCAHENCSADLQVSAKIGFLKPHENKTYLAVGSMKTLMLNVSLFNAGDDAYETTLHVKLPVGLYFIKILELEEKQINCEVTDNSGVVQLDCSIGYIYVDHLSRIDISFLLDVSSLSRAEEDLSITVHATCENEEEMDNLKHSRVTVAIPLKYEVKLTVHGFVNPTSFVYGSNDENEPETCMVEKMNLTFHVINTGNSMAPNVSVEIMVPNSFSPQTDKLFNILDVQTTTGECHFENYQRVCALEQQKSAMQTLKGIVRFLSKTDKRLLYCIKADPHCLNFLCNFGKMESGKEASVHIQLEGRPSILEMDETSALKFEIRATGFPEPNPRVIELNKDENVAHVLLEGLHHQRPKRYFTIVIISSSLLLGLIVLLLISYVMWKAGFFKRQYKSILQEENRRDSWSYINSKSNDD
# [8] = superoxide lowering in aged yeast cells, pilot screen, validation compound set (AID 2706;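 active = superoxide response below 65% of plate, a cut near 3 SD across the whole screen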;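 note: yeast exposed to compound for one week at 30 degrees C before staining; 100% = mean of all compound wells on the same plate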); conditions: S. cerevisiae aging, superoxide DHE fluorescence; at 10 µM, stronger effect = lower value
# [9] = target: Beta-adrenergic receptor kinase 1 (Homo sapiens) (UniProt P25098); test: GRK2 binders displacing RNA aptamer, biochemical, validation, human GRK2, bead flow cytometry (AID 488806;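 active = aptamer binding inhibition above 30%, about 3 SD of noise from non-fluorescent compounds; inactive = inhibition at or below 30%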); conditions: bead-bound GRK2, FAM-aptamer displacement, at 10 µM, stronger effect = higher value
# Beta-adrenergic receptor kinase 1 (Homo sapiens), sequence (P25098 whole entry, looked up): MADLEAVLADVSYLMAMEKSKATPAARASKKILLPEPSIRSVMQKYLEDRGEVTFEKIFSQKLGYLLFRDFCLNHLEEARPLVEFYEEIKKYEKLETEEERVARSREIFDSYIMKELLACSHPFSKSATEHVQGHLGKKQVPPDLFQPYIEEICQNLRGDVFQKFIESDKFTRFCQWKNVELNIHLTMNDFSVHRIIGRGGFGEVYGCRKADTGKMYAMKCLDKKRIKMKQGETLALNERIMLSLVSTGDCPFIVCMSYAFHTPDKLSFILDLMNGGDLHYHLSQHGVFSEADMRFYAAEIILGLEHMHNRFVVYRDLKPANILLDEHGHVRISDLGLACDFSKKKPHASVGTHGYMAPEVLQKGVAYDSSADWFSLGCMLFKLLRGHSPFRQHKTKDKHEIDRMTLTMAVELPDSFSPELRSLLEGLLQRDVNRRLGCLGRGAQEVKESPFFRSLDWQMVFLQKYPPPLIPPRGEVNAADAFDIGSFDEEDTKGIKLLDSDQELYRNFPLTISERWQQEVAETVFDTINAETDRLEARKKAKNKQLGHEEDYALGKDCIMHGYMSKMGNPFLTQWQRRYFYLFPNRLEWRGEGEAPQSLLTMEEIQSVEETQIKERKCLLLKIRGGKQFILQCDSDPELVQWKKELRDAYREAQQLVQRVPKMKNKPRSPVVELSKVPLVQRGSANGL
# [10] = target: AP-2 complex subunit beta (Homo sapiens) (UniProt P63010); test: inhibitors of arrestin peptide binding to AP2, pilot screen, biochemical, validation set, GST-AP2 beads, flow cytometry (AID 504541;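 active = inhibition above 54%, about 3 SD of non-fluorescent compounds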;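 note: AP2 carries R879A mutation and is captured from E. coli lysate; bead-bound FITC arrestin peptide fluorescence measuring arrestin peptide binding to AP2; 0% = DMSO wells and 100% = excess unlabeled arrestin peptide control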); conditions: FITC arrestin peptide, at 10 µM, stronger effect = higher value, AP2 beta2 appendage fragment, R879A mutant
# AP-2 complex subunit beta (Homo sapiens), sequence (P63010 whole entry, looked up, the tested form may be a part, one chain of several): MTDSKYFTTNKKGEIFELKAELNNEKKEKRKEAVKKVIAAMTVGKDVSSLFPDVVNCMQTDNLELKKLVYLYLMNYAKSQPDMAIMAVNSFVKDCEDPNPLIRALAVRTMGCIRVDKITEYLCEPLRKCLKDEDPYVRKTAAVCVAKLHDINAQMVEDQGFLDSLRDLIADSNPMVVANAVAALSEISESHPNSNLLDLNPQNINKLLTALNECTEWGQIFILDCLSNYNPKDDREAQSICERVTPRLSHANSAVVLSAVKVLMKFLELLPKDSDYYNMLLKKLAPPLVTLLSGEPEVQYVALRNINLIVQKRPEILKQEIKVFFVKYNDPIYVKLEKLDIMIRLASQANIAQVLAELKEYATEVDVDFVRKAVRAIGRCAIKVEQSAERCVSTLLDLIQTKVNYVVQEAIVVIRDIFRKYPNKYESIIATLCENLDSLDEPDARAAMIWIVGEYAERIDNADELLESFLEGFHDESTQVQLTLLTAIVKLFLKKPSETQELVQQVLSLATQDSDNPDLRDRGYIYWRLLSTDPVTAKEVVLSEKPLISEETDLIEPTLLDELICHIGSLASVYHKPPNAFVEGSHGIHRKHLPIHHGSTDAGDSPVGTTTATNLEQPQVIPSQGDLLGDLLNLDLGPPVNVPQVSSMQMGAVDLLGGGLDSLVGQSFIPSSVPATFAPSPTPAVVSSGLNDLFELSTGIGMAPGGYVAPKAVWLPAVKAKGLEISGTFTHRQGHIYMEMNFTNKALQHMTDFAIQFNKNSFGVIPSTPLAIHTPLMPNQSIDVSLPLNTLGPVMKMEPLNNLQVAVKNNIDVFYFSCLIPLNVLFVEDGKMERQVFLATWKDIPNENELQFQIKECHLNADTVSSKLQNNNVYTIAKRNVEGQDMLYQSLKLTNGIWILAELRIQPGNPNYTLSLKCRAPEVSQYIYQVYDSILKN
# [11] = yeast V-ATPase proton transport modulators, S. cerevisiae, pHLuorin, HTS validation (AID 504600; in the data active = response above about 15%;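 note: plate controls were DMSO for no effect and reference compound for full effect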); conditions: S. cerevisiae pHLuorin cytosolic pH, at 10 µM, stronger effect = higher value
# [12] = test system: anti-desmoglein-3 scFv antibody binding to human DSG3; test: inhibitors of anti-DSG3 scFv binding to DSG3, pilot screen, biochemical, validation compound set, bead-based, flow cytometry (AID 588368;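 active = binding below the plate cutoff, the plate median minus 3 SD, with a reading above zero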;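 note: signal is the median channel fluorescence of bead-bound GFP antibody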); conditions: Protein G beads, DSG3-Fc, scFv-GFP binding, at 10 µM, stronger effect = lower value
# [13] = inhibitors of fungal efflux pumps CDR1, CDR2, MDR1, pilot screen, validation compound set, multiplex, phenotypic (AID 588506;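 active = efflux inhibition above 0.42, the validation set average plus 4 SD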;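 note: Nile Red retained in cells so higher fluorescence means more efflux inhibition; 0 = negative control wells and 1 = enniatin B 25 µM full block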); conditions: S. cerevisiae pump-expressing triplex, Nile Red efflux flow cytometry; at 10 µM; stronger effect = higher value; the pumps come from Candida albicans
# [14] = target: ATP-binding cassette sub-family B member 6 (Homo sapiens) (UniProt Q9NP58); test: ABCB6 transporter inhibitors, pilot screen, K562-ABCB6 cells, flow cytometry, validation set (AID 588550;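 active = inhibition above the screen-wide mean plus 3 SD, about 51%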;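 note: 0% = DMSO wells and 100% = benzethonium chloride 70 µM positive control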); conditions: K562-ABCB6 porphyrin accumulation, 1 h, at 10 µM, stronger effect = higher value
# ATP-binding cassette sub-family B member 6 (Homo sapiens), sequence (Q9NP58 whole entry, looked up): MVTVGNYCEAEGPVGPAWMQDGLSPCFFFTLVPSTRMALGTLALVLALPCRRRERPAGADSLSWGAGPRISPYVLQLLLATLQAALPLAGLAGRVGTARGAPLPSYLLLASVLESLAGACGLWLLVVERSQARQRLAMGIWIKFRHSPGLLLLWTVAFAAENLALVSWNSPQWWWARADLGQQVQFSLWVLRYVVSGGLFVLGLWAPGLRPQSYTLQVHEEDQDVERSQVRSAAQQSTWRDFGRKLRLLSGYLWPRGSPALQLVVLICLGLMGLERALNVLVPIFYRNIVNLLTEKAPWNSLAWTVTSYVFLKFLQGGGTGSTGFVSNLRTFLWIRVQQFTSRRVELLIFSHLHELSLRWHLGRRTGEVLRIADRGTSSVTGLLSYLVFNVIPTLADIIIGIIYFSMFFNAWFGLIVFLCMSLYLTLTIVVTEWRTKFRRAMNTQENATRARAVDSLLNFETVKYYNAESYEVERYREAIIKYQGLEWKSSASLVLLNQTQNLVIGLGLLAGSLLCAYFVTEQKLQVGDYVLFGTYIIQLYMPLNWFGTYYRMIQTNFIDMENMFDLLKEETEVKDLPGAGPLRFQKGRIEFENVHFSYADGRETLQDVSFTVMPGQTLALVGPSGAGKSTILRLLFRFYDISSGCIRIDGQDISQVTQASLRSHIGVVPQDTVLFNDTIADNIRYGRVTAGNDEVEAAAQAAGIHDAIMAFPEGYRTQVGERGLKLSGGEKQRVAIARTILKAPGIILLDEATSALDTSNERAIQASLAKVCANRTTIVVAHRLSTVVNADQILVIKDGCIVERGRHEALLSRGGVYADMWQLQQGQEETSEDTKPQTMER
# [15] = promoters of myeloid differentiation in arrested cells, primary screen, cell-based, GFP/MAC1 double positive, flow cytometry, validation set (AID 588685;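 active = differentiation response of at least 50%, scaled between solvent and reference control, from cells with both markers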;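 note: compound exposure lasts four days before antibody staining and flow analysis; 0% = DMSO wells and 100% = 5 µM fulvestrant positive control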); conditions: ER-HoxA9 marrow cells, stronger effect = higher value, normalized: vehicle 0, fulvestrant 100
SMILES,percent of DMSO control GFP [1],GFP response vs DMSO [2],percent response of DMSO control [3],GFP response vs DMSO [4],"GFP response, % of DMSO [5]",double positive events [6],vesicle binding response [6],inhibition [7],superoxide response (% of plate) [8],aptamer binding inhibition [9],inhibition [10],response [11],binding (% of control) [12],efflux inhibition (fraction of control) [13],inhibition [14],differentiation response [15]
COc1cc2c(cc1OC)-c1cc(OCc3ccccc3Cl)nc(=O)n1CC2,98.8% (inactive),98.9% (inactive),101% (inactive),99.4% (inactive),97.5% (inactive),57.7%,172% (inactive),9.09% (inactive),97.5% (inactive),4% (inactive),4.7% (inactive),-7% (inactive),99.8% (inactive),0.06 (inactive),4% (inactive),-18% (inactive)
CC1(C)Cc2ccccc2C(C(Cc2ccccc2)C(N)=O)=N1 (stereo not given),100% (inactive),99.9% (inactive),106% (inactive),89.3% (inactive),92.7% (inactive),51%,132% (inactive),24% (inactive),116% (inactive),3% (inactive),-4.92% (inactive),6.35% (inactive),101% (inactive),0.44 (active),9% (inactive),-5.05% (inactive)
O=C(CCN1CCC(c2ccccc2)C1)c1ccc2c(c1)OCCO2 (stereo not given),102% (inactive),134% (inactive),103% (inactive),104% (inactive),102% (inactive),47.2%,140% (inactive),13.8% (inactive),94% (inactive),5% (inactive),-9.51% (inactive),2.78% (inactive),103% (inactive),-0.31 (inactive),6% (inactive),-5.05% (inactive)
CN1C(=O)C(O)(CC(=O)c2ccccc2O)c2cc(Br)ccc21 (stereo not given),100% (inactive),107% (inactive),109% (inactive),115% (inactive),106% (inactive),57.7%,199% (inactive),16.6% (inactive),101% (inactive),0% (inactive),4.33% (inactive),0.66% (inactive),99% (inactive),-0.09 (inactive),9% (inactive),7.87% (inactive)
CC(=O)OCC(=O)C1=CCC2C3CCC4=CC(=O)C=CC4(C)C3(F)C(OC(C)=O)CC12C (stereo not given),99.8% (inactive),101% (inactive),106% (inactive),84.3% (inactive),105% (inactive),59%,180% (inactive),6.29% (inactive),87.6% (inactive),7% (inactive),-3.56% (inactive),6.47% (inactive),96.2% (inactive),0.18 (inactive),9% (inactive),-11.5% (inactive)
